Source: PubChem (SRMLSC)
Rows were chosen to be rich in hits. Some 6.3% of all compounds tested hit in one or more screens of this group.
PMK inhibit: S. pneumoniae PMK inhibition; purified PMK, PK/LDH-coupled NADH absorbance 340 nm; inhibition, % at 10 µM; 65,000 tested, 0.49% active;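 active means top-ranked compounds by inhibition in the single 10 µM screen, taking a fixed number of the strongest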
Abs 340nm: compounds absorbing at 340 nm | compound absorbance at 340 nm, fold over control | fold change at 10 µM | 65,000 tested, under 10 active | AID 708;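 active means at 10 µM dose, initial 340 nm absorbance at least 2 fold that of control wells; inactive means change under 2 fold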;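 further: initial absorbance extrapolated from kinetic A340 decline of NADH oxidation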
Autofluor 339: intrinsic fluorescence of library compounds, ex339/em460 – biochemical, MLSMR library, data from DPM-DC assay, artefact control, profiling panel. compound autofluorescence, ex339/em460 nm, NADH buffer; stronger effect = higher value; 1 = no-compound wells, NADH background. fluorescence fold increase at 10 µM. 65,000 tested, 5.5% active;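 active means at 10 µM, mean starting fluorescence two-fold or more over control wells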;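 further: signal is the first read of a kinetic run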
Spn DPM-DC inh: inhibitors of Streptococcus pneumoniae diphosphomevalonate decarboxylase | purified DPM-DC, PK/LDH coupled NADH fluorescence | calls only at 10 µM | 65,000 tested, 0.49% active | AID 556;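 active means the 320 compounds with the highest percent inhibition in the single-dose primary screen, excluding strongly autofluorescent ones, cut at about 32% in these data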;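 further: kinetic rate of NADH fluorescence loss reporting ADP formed by the decarboxylase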
Spn MK inh: inhibitors of Streptococcus pneumoniae mevalonate kinase | inhibition, % at 10 µM | purified MK, PK/LDH-coupled NADH absorbance 340 nm | 65,000 tested, 0.48% active | AID 555;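 active means ranked among the strongest by inhibition in the single 10 µM screen, a fixed top-ranked set picked for dose follow-up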
NADH enzymes: blocks coupling enzymes of NAD/NADH assays; coupled PK/LDH NADH assays, four targets; IC50, µM (titrated, usually from 10 µM); 65,000 tested, 0.02% active;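 active means single-dose screening hits from any of four coupled enzyme assays that gave an IC50 when retested across doses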;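 further: the DPM-DC format reads NADH fluorescence rather than 340 nm absorbance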
Large screens that a line does not name were inactive; [ ] = remark or other dose.

O=c1c(O)c(-c2ccc3c(c2)OCO3)oc2ccccc12	Autofluor 339 3.03
CCOc1cc(C#N)c(NC(=O)c2cccnc2)cc1OCC	PMK inhibit 25.0
CCOc1cc(C2Nc3ccccc3C(=O)N2c2ccccc2)ccc1O (stereo not drawn)	Autofluor 339 3.59 (not shown: Spn DPM-DC inh)
Cc1c(CCC(=O)O)c(=O)oc2cc(O)ccc12	Autofluor 339 2.1 (not shown: Spn DPM-DC inh)
Cc1cc(=O)oc2cc(OC(C)C(=O)O)c(Cl)cc12 (stereo not drawn)	Autofluor 339 3.2, Spn DPM-DC inh active
COc1cc(C(=O)Nc2cc(Cl)ccc2C)c(-n2cnnn2)cc1OC	none
COc1ccccc1-c1noc(-c2cccnc2)n1	none
Cc1cc2c(=O)n(CC(=O)NCC(=O)N3CCN(Cc4ccccc4)CC3)cnc2s1	none
CC(C)OCCCNC(=O)c1c(N)n(/N=C/c2ccccn2)c2nc3ccccc3nc12	none
CCOc1ccc(N2CC(C(=O)Nc3cccc(C)c3C)CC2=O)cc1 (stereo not drawn)	none
CCn1nnc(NC(=O)c2ccc(-c3ccc(Cl)cc3)o2)n1	Autofluor 339 2.09
N#Cc1c(N2CCCC2)nc(N)c2c(N)nc(N3CCCC3)cc12	Autofluor 339 2.5 (not shown: Spn DPM-DC inh)
COC(=O)c1ccc(COc2ccc3c4c(c(=O)oc3c2)CCC4)o1	Autofluor 339 2.5, Spn DPM-DC inh active
Cc1coc2c(C)c3oc(=O)c4c(c3cc12)CCC4	none
COc1ccc(CNc2nc3c(c(=O)n(Cc4ccc(F)cc4)c(=O)n3C)n2C)cc1	none
CN1CCN(/C=N/c2c(C#N)cnn2Cc2ccccc2)CC1	none
COc1cccc(C(c2sc3nc(C)nn3c2O)N2CCc3ccccc3C2)c1 (stereo not drawn)	none
C(=C\c1ccccc1)/CSc1nnc(-c2cccnc2)o1	none
CCCn1c(=S)[nH]c2cc(C(=O)NCC3CCCO3)ccc2c1=O (stereo not drawn)	none
Cc1ccc(-c2nc3c(=O)n(C)c4ccccc4c3o2)cc1	Autofluor 339 4.65 (not shown: Spn DPM-DC inh)
COc1cccc2c1N1C(=O)c3c(C(=O)O)cccc3C1CC2(C)C (stereo not drawn)	none
COC(=O)c1ccccc1NC(=O)c1ccc(-c2ccccc2F)o1	Autofluor 339 2.2 (not shown: Spn DPM-DC inh)
Cc1[nH]nc2c1C(CCc1ccccc1)C(C#N)=C(N)O2 (stereo not drawn)	none
Cn1c2ccccc2c2cc(C(=O)OCC(=O)N3CC(=O)Nc4ccccc43)sc21	Autofluor 339 2.1 (not shown: Spn DPM-DC inh)
CCc1nnc2sc(-c3ccc(NC(=O)c4ccc5c(c4)OCCO5)cc3)nn12	Autofluor 339 3.9 (not shown: Spn DPM-DC inh)
CCCCOCCCn1c(-c2ccco2)nc2nc3ccccc3nc21	Autofluor 339 4 (not shown: Spn DPM-DC inh)
Cc1ccc(C)c(C(=O)CC2(O)C(=O)N(C)c3ccccc32)c1 (stereo not drawn)	none
CC(C)Cc1nc2oc3c(NCc4cccnc4)ncnc3c2c2c1CCC2	Autofluor 339 2.6
N#Cc1nc(-c2ccccc2Cl)oc1N1CCOCC1	Autofluor 339 2.05 (not shown: Spn DPM-DC inh)
COc1ccc(N2CCCn3c2nc2c3c(=O)n(Cc3ccc(F)cc3)c(=O)n2C)c(OC)c1	none
O=C(c1c[nH]c2ccc(S(=O)(=O)N3CCOCC3)cc2c1=O)N1CCCC1	Autofluor 339 4.2 (not shown: Spn DPM-DC inh)
Cc1cccc2cc(C#N)c(NCCCn3ccnc3)nc12	Autofluor 339 2.6
CC(C)OC(=O)CC1=NC(=O)CS1	none
NC(=O)c1nn(-c2ccccc2)nc1N	Autofluor 339 3.9 (not shown: Spn DPM-DC inh)
COC(=O)c1cc(OC)c(OC)cc1NC(=O)c1ccccc1	Autofluor 339 2.17 (not shown: Spn DPM-DC inh)
O=C(CSc1nc2ccccc2c(=O)[nH]1)Nc1ccc(S(=O)(=O)N2CCCC2)cc1	none
O=c1c(/C=N/O)c(Nc2ccccc2)nc2ccccn12	none
O=C(Oc1cc2oc(=O)c3c(c2cc1Cl)CCCC3)c1ccco1	Autofluor 339 2.5 (not shown: Spn DPM-DC inh)
CCOC(=O)Cc1csc(SCc2nc3ccccc3c(=O)[nH]2)n1	none
Cc1cc(=O)[nH]c(SCc2cc(=O)n3nc(C)sc3n2)n1	none
CC1CCC2(CC1)NC(=O)N(CC(=O)NC(=O)NC1CCCC1)C2=O (stereo not drawn)	none
CCOC(=O)CCc1c(C)n(CC)c2cc(-c3ccccc3OC)nn2c1=O	Autofluor 339 3.6
CCOC(=O)C1=C(C)Nc2nc(SC)nn2C1c1ccc(C(=O)OC)cc1 (stereo not drawn)	none
COc1ccc2nc3sc(C(=O)N4CCN(C)CC4)cc3cc2c1	Autofluor 339 2.67
CCc1nc(Nc2ccncc2)c2oc3ccccc3c2n1	Autofluor 339 2.04
S=c1[nH]nc(-c2ccccc2)n1C1C=CCCC1 (stereo not drawn)	Spn DPM-DC inh active
O=C(Nc1ccccn1)C(NS(=O)(=O)c1cccc2nsnc12)c1ccccc1 (stereo not drawn)	none
Cc1cc(C)nc(SCc2nnc(SCC(=O)N3CCCc4ccccc43)o2)n1	none
